Experimental data as given in PubChem BioAssay AID731 (The Scripps Research Institute Molecular Screening Center, 2007).
Screen size: about 200,000 compounds; about 520 (0.26%) were called active. For the sample, actives were picked, then their nearest neighbours and some compounds at random. A number with no mark means an inactive call. No stated cut-off is given here; in the data, active means activation above about 23%; inactive means the rest.

The compounds below were run against Peroxisome proliferator-activated receptor gamma (Homo sapiens) (UniProt P37231) (assay: PPARgamma agonists recruiting SRC-3 coactivator, primary screen, biochemical (AID 731;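 further: 0% = DMSO and 100% = reference agonist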)). Details: biochemical PPARgamma/SRC-3 coactivator recruitment assay; at 8 µM; hits give high values.
Sequence of Peroxisome proliferator-activated receptor gamma (Homo sapiens) (P37231 whole entry, looked up): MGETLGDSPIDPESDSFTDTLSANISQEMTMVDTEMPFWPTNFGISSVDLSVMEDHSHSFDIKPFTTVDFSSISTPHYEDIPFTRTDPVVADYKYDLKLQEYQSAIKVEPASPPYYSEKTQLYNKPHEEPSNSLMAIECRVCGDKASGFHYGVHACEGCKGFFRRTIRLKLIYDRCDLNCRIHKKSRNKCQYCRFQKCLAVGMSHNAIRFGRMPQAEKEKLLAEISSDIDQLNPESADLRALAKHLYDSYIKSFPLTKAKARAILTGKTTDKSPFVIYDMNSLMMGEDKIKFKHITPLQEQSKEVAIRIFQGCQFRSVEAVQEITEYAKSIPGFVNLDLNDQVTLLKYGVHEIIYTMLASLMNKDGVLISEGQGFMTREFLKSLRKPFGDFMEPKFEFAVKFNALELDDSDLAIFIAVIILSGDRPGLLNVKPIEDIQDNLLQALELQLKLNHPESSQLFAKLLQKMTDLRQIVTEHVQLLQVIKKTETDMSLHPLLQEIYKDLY
Compound `Cc1cccc(OCc2nnc(SCC(=O)N3CCN(C(=O)c4ccco4)CC3)n2C)c1C` has an activation of 9.2%.
Compound `CCN(CC)S(=O)(=O)c1ccc(Cl)c(C(=O)NC(C)C(c2cccs2)N2CCCC2)c1` (stereo unspecified) has an activation of 5.06%.
`CCOc1cc(/C=N/NC(=O)c2ccc(CSc3nncn3C)cc2)ccc1OCC(=O)N1CCOCC1` gave an activation of -1.91%.
With `O=C(NCc1nnc(SCC(=O)N2CCC(Cc3ccccc3)CC2)o1)c1ccco1` the activation was -1.46%.
`COc1ccccc1N1CCN(/N=C\C(Br)=C\c2ccccc2)CC1` was tested, and the activation was 0.45%.
In the case of `COc1cccc(NC(=O)CN(C)CC(=O)Nc2ccc3c(c2)CCC3)c1`, the activation was 0.47%.
With `CCCCC1N2CC3([N+](=O)[O-])CN1CC([N+](=O)[O-])(C2)C3(C)C` (stereo unspecified) the activation was 3.26%.
Compound `N#Cc1ccccc1Sc1ccccc1C(=O)OCC(=O)NC1CCCCC1` has an activation of -1.17%.
`CCN(CC(=O)NCc1cccs1)C(=O)c1ccccc1F` gave an activation of 1.34%.
Work on `CC1c2nc3ccccc3n2C(CC(=O)NCCCN2CCOCC2)C(=O)N1Cc1ccccc1` (stereo unspecified) yielded an activation of -3.13%.
Work on `CCc1nnc(NC(=O)[C@@H](NC(=O)c2cccc(C)c2)C(C)C)s1` yielded an activation of -2.92%.
`Cn1c(-c2sccc2OCc2cccc(C(F)(F)F)c2)n[nH]c1=S` showed an activation of 4.56%.
`Cc1cc(C(=O)CSc2nc(N)cc(=O)[nH]2)c(C)n1CCc1ccc(Cl)cc1` gave an activation of 5.4%.
With `O=C(CSc1nc2cccnc2n1Cc1ccccc1)N1CCc2ccccc21` the activation was -2.44%.
For `COCCN(C(=O)CCC(=O)Nc1nccs1)C(C(=O)NC(C)(C)C)c1ccc(Cl)cc1` (stereo unspecified), the activation was 8.27%.
`CCN(CCCNC(=O)CSc1cc(=O)n(C)c2cc(Cl)ccc12)Cc1ccccc1` was tested, and the activation was 42.4% (active).
In the case of `C/C(=N\NS(=O)(=O)c1ccc(Cl)cc1)c1ccc(NC(=O)c2ccco2)cc1`, the activation was 7.63%.
`O=C(NCc1cccs1)C1CCN(S(=O)(=O)c2ccc(Cl)cc2)CC1` showed an activation of 0.55%.
`COc1cc(NS(=O)(=O)c2ccc(NC(=O)c3ccc(S(=O)(=O)N4CCCCC4)cc3)cc2)ncn1` gave an activation of -0.22%.
Compound `Cc1cc(C)nc(NC(=O)c2cccc([N+](=O)[O-])c2)c1` has an activation of 2.34%.
`Cc1ccc(C(=O)N/C(=C\c2ccco2)C(=O)N2CCSCC2)cc1C` gave an activation of -0.93%.
Compound `O=C(/C=C/c1ccc(Cl)cc1Cl)NCc1ccco1` has an activation of -0.09%.
`CCOC(=O)C1CCN(C(=O)CSc2cc(=O)n(C)c3ccccc23)CC1` was tested, and the activation was 63.4% (active).
In the case of `c1ccc(Cc2cc[n+](Cc3ccccc3)cc2)cc1`, the activation was 1.56%.
Work on `CCOC(=O)CNC(=O)CSc1ccc2nnc(-c3cccnc3)n2n1` yielded an activation of -2.1%.
With `O=C(O)Cc1sc(-c2ccccc2)nc1-c1cccs1` the activation was 25.3% (active).
`Cc1cc(C)cc(N(CC(=O)NCCSCc2ccco2)S(C)(=O)=O)c1` showed an activation of 5.41%.
For `COc1cc(/C=C/C2=CC(C)(C)NC(=S)N2)cc(OC)c1OC`, the activation was -3.19%.
Compound `CC(OC(=O)CNS(=O)(=O)/C=C/c1ccccc1)C(=O)Nc1ccc(S(=O)(=O)N2CCCC2)cc1` (stereo unspecified) has an activation of -1.83%.
Work on `CN(Cc1cccc2ncccc12)C(=O)CC1C(=O)NCCN1Cc1ccc(F)cc1` (stereo unspecified) yielded an activation of -0.7%.
In the case of `CNC(=S)N1N=C(c2ccccc2)CC1c1ccc(Br)cc1` (stereo unspecified), the activation was 34.4% (active).
For `CCc1nnc(NS(=O)(=O)c2ccc(NC(=S)NC(=O)/C=C/c3cccs3)cc2)s1`, the activation was 22.6% (active).
`Cc1nc2ccccc2cc1OCc1ccc(F)cc1` was tested, and the activation was 4.08%.
With `Cc1cccc(OCCNC(=O)CSc2ccc(C(F)(F)F)cc2[N+](=O)[O-])c1` the activation was -3.57%.
Compound `O=C(NCc1cccs1)c1ccc(Br)o1` has an activation of 1.17%.
`O=C(Nc1cccc(C(F)(F)F)c1)c1cnccn1` was tested, and the activation was 12.3%.
`Cc1ccc(N2C(=O)C3C(c4ccccc4)(C2=O)C3(c2ccccc2)c2ccccc2)cc1` (stereo unspecified) showed an activation of -5.3%.
In the case of `O=C(Cc1ccccc1)NNS(=O)(=O)c1ccc([N+](=O)[O-])cc1`, the activation was 1.7%.
Work on `O=C(COC(=O)/C(=C/c1cccs1)c1cccs1)NCc1ccccc1Cl` yielded an activation of 3.76%.
Work on `Cc1ccc(NC(=O)OCc2cncs2)cc1` yielded an activation of 3.15%.
`COc1ccc(C(CC(=O)Nc2ccc(C)cc2)NC(=O)C(F)(F)F)cc1` (stereo unspecified) showed an activation of 1.26%.
`COC(=O)CCc1sc(Nc2ccc(Br)cc2)nc1-c1ccc(OC)cc1` was tested, and the activation was 4.66%.
Compound `CCO/N=C(/C)c1c(O)cc(-c2ccccc2)n(-c2ccccc2)c1=O` has an activation of 0.18%.
With `CCCCCOc1ccc(/C=C/C(=O)NCCc2nc3ccccc3[nH]2)cc1OC` the activation was 0.87%.
With `CCNCCC(=O)N1c2ccccc2Sc2ccc(NC(=O)OCC)cc21` the activation was -12.4%.
`COc1cccc(-n2c(=S)sc3c(=O)n(-c4ccccc4OC)c(SCC4OCCO4)nc32)c1` was tested, and the activation was -1.02%.
Compound `CC(=O)N/N=C(\C)c1ccc(Br)cc1Br` has an activation of -1.47%.
`CCOC(=O)C1CCN(C(=O)c2ccccc2N(C)S(=O)(=O)c2ccccc2)CC1` gave an activation of 0.82%.
In the case of `O=C(/C=C/c1cn(-c2ccccc2)nc1-c1ccc2c(c1)OCCO2)NCCCN1CCOCC1`, the activation was 5.25%.
`CSCc1ccc(C(=O)Nc2cc(C)cc(C)c2)cc1` was tested, and the activation was -4.38%.
`COC(C(=O)NCc1ccccc1C)c1ccccc1` (stereo unspecified) showed an activation of -1.48%.
Compound `CCc1nnc(NS(=O)(=O)c2ccc(NC(=S)NC(=O)c3cccs3)cc2)s1` has an activation of 2.44%.
`NS(=O)(=O)c1ccc(CCNC(=O)c2ccc([N+](=O)[O-])cc2[N+](=O)[O-])cc1` was tested, and the activation was 6.7%.
In the case of `COc1ccc(-n2nc3c(c2NC(=O)c2ccc(N4C(=O)CCC4=O)cc2)CSC3)cc1`, the activation was 2.03%.
In the case of `CCN(CC)CCCNC(=O)c1cc(-c2cccc(Cl)c2)on1`, the activation was -5.33%.
`Cc1ccc(NC(=O)c2sc3nc(N)c(C#N)cc3c2N)cc1` was tested, and the activation was 1.84%.
`CCCCn1nc(C(=O)Nc2ccc(S(=O)(=O)Nc3ncccn3)cc2)c2ccccc2c1=O` gave an activation of 2.84%.
Compound `O=C(CNC(=O)C(c1ccccc1)c1ccccc1)N/N=C\c1ccc2c(c1)OCO2` has an activation of -7.73%.
With `COc1cccc(NC(=O)c2ccc(S(=O)(=O)N(C)C)cc2)c1` the activation was -1.26%.
`C=CCC(CC=C)(C(N)=O)c1ccccc1` showed an activation of -2.8%.
`COc1ccc(N2C(=O)CC(SC(C)C)C2=O)cc1` (stereo unspecified) showed an activation of -1.07%.
`O=C(CSc1nc2c(cnn2-c2ccc(F)cc2)c(=O)[nH]1)N1CCCCCC1` showed an activation of -0.08%.
Compound `CN1CCN(C(=O)/C(=C\c2cccs2)NC(=O)c2cccs2)CC1` has an activation of -1.89%.
`Cc1cccc(N2C(=O)CC(SC(N)=Nc3ccccc3)C2=O)c1` (stereo unspecified) showed an activation of -7.93%.
`Cc1ccccc1NC(=O)C(C)c1ccc(-c2ccccc2)c(F)c1` (stereo unspecified) was tested, and the activation was -1.23%.
For `CC(=O)Oc1ccc2c(C)c(CC(C)O)c(=O)oc2c1` (stereo unspecified), the activation was -4.46%.
For `COc1cc(NC(=O)c2cc([N+](=O)[O-])ccc2Br)ccc1NC(=O)c1ccco1`, the activation was -4.35%.
In the case of `COc1ccccc1C1/C(=C(/O)c2ccc(C)cc2)C(=O)C(=O)N1Cc1ccco1` (stereo unspecified), the activation was -1.85%.
`NNC(=O)C1CC(O)CN1S(=O)(=O)c1ccc(Cl)cc1` (stereo unspecified) was tested, and the activation was 8.66%.
`O=C(/C=C/Nc1ccccc1OC(F)(F)F)C(F)(F)F` was tested, and the activation was 1.89%.
For `COc1ccc(N2CCN(CCCNC(=O)C3CCN(S(=O)(=O)N4CCOCC4)CC3)CC2)cc1`, the activation was -2.17%.
With `Cc1ccc(-c2cc(C(=O)N/N=C/C=C/c3ccccc3)n[nH]2)o1` the activation was -0.56%.
`CCOc1ccc(CCNC(=O)CSc2cc(=O)n(C)c3ccc(Cl)cc23)cc1OCC` gave an activation of 10.2%.
For `COc1ccc(/C(O)=C2/C(=O)C(=O)N(c3nc(C)c(C)s3)C2c2ccco2)cc1` (stereo unspecified), the activation was 32.8% (active).
In the case of `COc1cc(OC)c(-n2cc(-c3ccc(Cl)cc3)[nH]c2=O)cc1Cl`, the activation was 2.05%.
For `CCOc1ccc(NC(=O)CSc2nc3ccccc3c(=O)n2Cc2cccs2)cc1`, the activation was -1%.
Compound `O=C(NCc1ccccc1)C1=C[C@@H](C2CCCCC2)C[C@@H](OCc2ccc(CO)cc2)O1` has an activation of -1.47%.
In the case of `O=C(/C=C/Nc1ccccc1)c1cnc(-c2ccccc2)s1`, the activation was -4.1%.
With `Cc1cc(=O)oc(C)c1C(=O)NCCN(C)Cc1ccccc1` the activation was 1.75%.
`COc1ccc(N(C)S(=O)(=O)c2cccc3nsnc23)cc1` showed an activation of -0.54%.
Compound `Cc1cccc(OP(=O)(Nc2c(C)n(C)n(-c3ccccc3)c2=O)Oc2cccc(C)c2)c1` has an activation of 2.47%.
For `Cc1ccc(C2=NN(C(=O)COc3ncnc4ccccc34)C(c3ccco3)C2)cc1` (stereo unspecified), the activation was 6.22%.
With `O=C(C1=C[C@H](c2ccc(C(F)(F)F)cc2)C[C@H](OCc2ccc(CO)cc2)O1)N1CCN(Cc2ccccc2)CC1` the activation was 5.31%.
`CC(C)Cn1c(N2CCN(C(=O)/C=C/c3ccccc3)CC2)nc2ccccc21` was tested, and the activation was 9.26%.
`Cn1c(C(=O)OC(C(=O)NC2CCCCC2)c2ccccn2)cc2sccc21` (stereo unspecified) gave an activation of 0.71%.
Compound `Cc1cc[n+](-c2[nH]c(=O)sc2/C=N/NC(=O)c2ccccc2[O-])cc1C` has an activation of 1.17%.
With `O=C(Cn1c(N2CCN(C/C=C/c3ccccc3)CC2)nc2ccccc21)c1ccccc1` the activation was 6.67%.
In the case of `CCn1c(=O)cc(SCC(=O)NCCC2=CCCCC2)c2ccccc21`, the activation was 10.5%.
Compound `CN(C)c1ccc(C(CC(=O)O)C(=O)O)cc1` (stereo unspecified) has an activation of 5.46%.
For `Cc1ccc(S(=O)(=O)N(C)CC(=O)OCC(=O)N2CC(=O)Nc3ccccc32)cc1`, the activation was -1.93%.
With `Cc1ccc2[nH]c3c(=O)n(Cc4ccccn4)cnc3c2c1` the activation was 8.8%.
For `CCOC(=O)c1ccc(COC(=O)CCc2nc(-c3ccccc3)c(-c3ccccc3)o2)cc1`, the activation was -0.63%.
Compound `Cc1cc(C)cc(C(=O)N(CCc2ccccc2)C2=CC3CCC(C2)N3C)c1` (stereo unspecified) has an activation of 0.55%.
Compound `COc1ccc(OC)c(CNC(=O)c2cc(=O)[nH]c3ccc(S(=O)(=O)N4CCCC4)cc23)c1` has an activation of 1.02%.
Work on `CCOC(=O)N1CCC(NC(=O)COc2cc(=O)n(C)c3ccccc23)CC1` yielded an activation of -2.51%.
In the case of `COc1ccc2c(Cl)c(-c3nnco3)sc2c1`, the activation was 33.2% (active).
